About 310 (2.8%) of roughly 11,000 compounds were called active. The sample holds actives, similar compounds and a random draw of the others, so the mix is not that of the screen. Rule as the data show it: active = activity change below about -85%; inactive = the rest.
Test system: intestinal alkaline phosphatase [Mus musculus]
Test: activators of mouse IAP, confirmation, biochemical, luminescence, single concentration (AID 434970)
Settings: purified mouse IAP, CDP-Star luminescence, 30 min, at 10 µM; activation factor: measured here: IAP activation factor, stronger effect = higher value; activity change, negative = activation: stronger effect = lower value

| SMILES | activation factor | activity change, negative = activation |
| --- | --- | --- |
| CCCN1C2CCCC1CC(NC(=O)c1cc(OC)c(OC)c(OC)c1)C2 (stereo unspecified) | 0.893 | 10.7% (inactive) |
| Cc1ccc(NCc2nnc(SCC(N)=O)n2CC2CCCO2)c(C)c1 (stereo unspecified) | 1.09 | -9.4% (inactive) |
| COC(=O)c1ccccc1NC(=O)CN(CCc1ccccc1)S(C)(=O)=O | 1.04 | -3.75% (inactive) |
| O=C(CCl)Oc1ccc2occ(C(=O)c3cccs3)c2c1 | 0.89 | 11% (inactive) |
| O=C(CCN1C(=O)c2ccccc2C1=O)NC(=S)Nc1cccc(Cl)c1 | 0.956 | 4.4% (inactive) |
| CCn1ncc(C2=NOC(C(=O)Nc3ccc(C)cc3)C2)c1C (stereo unspecified) | 1.07 | -7.35% (inactive) |
| COc1cccc(N=c2oc3ccc(OC)cc3cc2-c2nc3ccccc3[nH]2)c1 | 1.03 | -2.7% (inactive) |
| CSc1cccc(NC(=O)Nc2ccc(Cl)cc2)c1 | 2.06 | -106% (active) |
| CC(=O)NC1CC2CCCC(C1)N2C(=O)Nc1ccc(Cl)c(C(F)(F)F)c1 (stereo unspecified) | 1.13 | -13% (inactive) |
| O=C(Nc1ccccc1)Nc1cc(Cl)cc(Cl)c1 | 3.41 | -241% (active) |
| CC(Oc1ccc(Br)cc1)C(=O)N1CCc2ccccc21 (stereo unspecified) | 1.16 | -16.1% (inactive) |
| OC[C@@H]1[C@@H](c2ccccc2)C(c2ccccc2)=NN1c1ccccc1 | 2.15 | -115% (active) |
| COc1ccc(C2C(C(=O)N3CCCC3)c3cc(OC)c(OC)cc3C(=O)N2C)cc1 (stereo unspecified) | 0.989 | 1.1% (inactive) |
| O=C(C1CCCN1C(=O)c1cccs1)N1CCN(Cc2ccc3c(c2)OCO3)CC1 (stereo unspecified) | 0.924 | 7.55% (inactive) |
| CC(=O)c1cccc(NC(=O)Nc2cccnc2)c1 | 1 | -0.35% (inactive) |
| COc1ccc(NC2=C(C(C)=O)C(c3ccc(OC)c(OC)c3)C(C(C)=O)C(C)(O)C2)cc1 (stereo unspecified) | 1.08 | -7.85% (inactive) |
| COC(=O)c1c(NC(=O)c2ccccc2)sc(Cc2ccccc2)c1C | 1 | -0.05% (inactive) |
| C=C(C)c1cccc(C(C)(C)NC(=O)NCC2COCCO2)c1 (stereo unspecified) | 1.09 | -9.1% (inactive) |
| COc1ccccc1[C@H]1C(c2cccc(Cl)c2)=NN(c2ccccc2)[C@@H]1CO | 1.54 | -54.1% (inactive) |
| CCn1ncc(CN2CCC(C(=O)Nc3cccc(-c4cccc(F)c4)c3)CC2)c1C | 2.83 | -183% (active) |
| CCc1ccc(NC(=O)NC(C)c2ccc3c(c2)OCO3)cc1 (stereo unspecified) | 2.66 | -166% (active) |
| Cn1c(Cn2cnc3ccccc32)nnc1SCC(=O)CC(=O)Nc1ccccc1 | 0.996 | 0.45% (inactive) |
| Cc1ccc(NC(=O)Nc2ccccc2F)cc1S(=O)(=O)N1CCOCC1 | 1.52 | -51.6% (inactive) |
| COCc1c(C)cc(C)c(/C=N/O)c1C | 0.951 | 4.9% (inactive) |
| CC(NC(=O)Nc1ccc(Cl)cc1)C(c1cccs1)N1CCOCC1 (stereo unspecified) | 1.71 | -71.1% (inactive) |

| SMILES | activation factor | activity change, negative = activation |
| --- | --- | --- |
| O=C(Nc1cccc(Cl)c1)Nc1cc(S(=O)(=O)N2CCCCC2)ccc1Cl | 2.08 | -108% (active) |
| CC(C)COc1ccc(CNC(=S)NCc2ccccc2)cc1 | 1.12 | -11.7% (inactive) |
| Cc1cc[n+](CCC(=O)O)c2ccccc12 | 0.901 | 9.85% (inactive) |
| C#CCOCCOCCOCCNc1nc(N2CCN(C(=O)CCCCCCCCCCNC(=O)[C@H](CO)n3cc(CCCSC)nn3)CC2)nc(N2CCN(C(=O)CCCCCCCCCCNC(=O)[C@H](CCCN=C(N)N)n3cc(C[C@@H](C)CC)nn3)CC2)n1 | 5.98 | -498% (active) |
| COC(=O)C1=NN(c2ccccc2)C2(S1)SC(C(C)=O)=C(C)N2c1ccccc1 (stereo unspecified) | 0.92 | 8% (inactive) |
| COc1ccc(NC(=O)Nc2ccc3c(c2)C(=O)N([C@H](C)CO)C[C@H](C)[C@@H](CN(C)C(=O)Nc2ccc(OC)cc2)O3)cc1 | 1.6 | -60% (inactive) |
| CCCc1c(O)nc(SC2CC(=O)N(c3cc(OC)ccc3OC)C2=O)[nH]c1=O (stereo unspecified) | 1.01 | -0.65% (inactive) |
| CCOC(=O)c1ccc(N2CCN(c3ccc(F)cc3)CC2)c(NC(=O)Nc2cccc(OC)c2)c1 | 1.55 | -55% (inactive) |
| C#CCOCCOCCOCCNc1nc(N2CCN(C(=O)CCCCCCCCCCNC(=O)Cn3cc(C[C@@H](C)O)nn3)CC2)nc(N2CCN(C(=O)CCCCCCCCCCNC(=O)[C@@H](CCSC)n3cc(CCO)nn3)CC2)n1 | 1.97 | -96.8% (active) |
| CCOC(=O)c1ccc(NC(=O)NC2CC3CCC(C2)N3Cc2nnnn2Cc2ccco2)cc1 (stereo unspecified) | 1.95 | -94.8% (inactive) |
| CCN(CC)S(=O)(=O)c1cccc(C(=O)Nc2cccc(C)c2)c1 | 0.938 | 6.2% (inactive) |
| CCN(CC(=O)Nc1ccc2c(c1)OCO2)Cc1nc2ccccc2c(=O)[nH]1 | 1.23 | -23.5% (inactive) |
| CCOC(=O)c1ccc(N2CCN(c3ccccc3F)CC2)c(NC(=O)Nc2ccccc2)c1 | 3.14 | -214% (active) |
| Cn1ncc(C#N)c1/N=C/N1CCOCC1 | 1.05 | -4.75% (inactive) |
| CCOC(=O)C1=CN(Cc2cccc(F)c2)S(=O)(=O)NC1c1ccc(F)c(Cl)c1 (stereo unspecified) | 0.881 | 11.9% (inactive) |
| CCOC(=O)C1=C(C)N(C[C@@H]2CC[C@@H](Cc3ccc(-c4ccccc4)cc3)O2)C(=O)NC1c1ccc(-c2ccccc2)cc1 (stereo partly specified) | 1.12 | -12.1% (inactive) |
| C#CCOCCOCCOCCNc1nc(N2CCN(C(=O)CCCCCCCCCCNC(=O)[C@H]([C@@H](C)CC)n3cc(CCCCCN)nn3)CC2)nc(N2CCN(C(=O)CCCCCCCCCCNC(=O)[C@@H]([C@H](C)O)n3cc(C)nn3)CC2)n1 | 4.1 | -310% (active) |
| S=C(NCc1cccnc1)Nc1cc(Cl)cc(Cl)c1 | 1.38 | -38.4% (inactive) |
| CC[C@]12c3[nH]c4cc(CCC(=O)N(C)C)ccc4c3CCN1C(=O)[C@@H](CC(=O)NCC13CC4CC(CC(C4)C1)C3)C[C@@H]2C(=O)N1CCN(C(=O)C2CC2)CC1 | 1.15 | -14.6% (inactive) |
| OC[C@@H]1CC[C@@H](Cc2ccc(-c3ccccc3)cc2)O1 | 1.07 | -7.05% (inactive) |
| CC(C)c1ccc(N(CC(=O)Nc2ccc(S(=O)(=O)N3CCOCC3)cc2)S(C)(=O)=O)cc1 | 1.12 | -12.1% (inactive) |
| O=C(Nc1ccc(Cl)c(Cl)c1)Nc1cc(S(=O)(=O)N2CCOCC2)ccc1N1CCCC1 | 2.53 | -153% (active) |
| Cc1ccc(NC(=O)CN(C)C(=O)CCCN2C(=O)c3ccccc3C2=O)cc1 | 1.04 | -3.95% (inactive) |
| C/C(=N\NC(=O)c1nn(C)cc1Br)c1cccc(NC(=O)C2CCCC2)c1 | 1.03 | -3.45% (inactive) |
| CCOC(=O)Cc1cc(=O)n(-c2nc3ccccc3s2)[nH]1 | 0.806 | 19.4% (inactive) |

| SMILES | activation factor | activity change, negative = activation |
| --- | --- | --- |
| O=C(Cn1cnc2c(NCc3ccccc3)ncnc21)NCc1ccccc1 | 0.932 | 6.8% (inactive) |
| Cc1cc(-c2csc(NC(=O)c3ccc(=O)[nH]c3)n2)c(C)n1Cc1ccco1 | 0.347 | 65.4% (inactive) |
| CCN(CC)CCNC(=O)c1ccc(NC(=O)Nc2cccc3ccccc23)cc1 | 2.6 | -160% (active) |
| O=C1C[C@@H]2CCN3C(=O)CCC[C@@H]([C@H]23)[C@@H]1Cc1ccccc1 | 0.964 | 3.55% (inactive) |
| CC(Sc1nc2ccccc2n1C)C(=O)NC(c1ccccc1)c1ccccc1 (stereo unspecified) | 0.982 | 1.75% (inactive) |
| CC(C)(C)c1n[nH]c(=S)n(N)c1=O | 1.04 | -4.25% (inactive) |
| C[C@@H]1CN([C@H](C)CO)C(=O)c2cc(NC(=O)Nc3ccc(F)cc3)ccc2O[C@H]1CN(C)C(=O)Nc1ccc(C(F)(F)F)cc1 | 1.57 | -57.4% (inactive) |
| CC(C)C(=O)Nc1ncc(C(F)(F)F)cc1Cl | 1.02 | -2.1% (inactive) |
| O=c1oc2cc(OCc3ccc([N+](=O)[O-])cc3)ccc2c2c1CCCC2 | 0.909 | 9.15% (inactive) |
| COCCCNC(=O)CCSc1ccc(Cl)cc1 | 0.897 | 10.3% (inactive) |
| CC1CCCCC1NC(=S)Nc1ccc(SC(F)F)cc1 (stereo unspecified) | 1.52 | -51.8% (inactive) |
| OC[C@@H]1[C@@H](c2ccc(F)cc2)C(c2ccccc2)=NN1c1ccccc1 | 1.73 | -72.9% (inactive) |
| COC(=O)[C@@]1(C)[C@H]2C(=O)N(C)C(=O)[C@H]2[C@H]2CN=C(SCc3ccc(Cl)cc3)N21 | 1.1 | -9.6% (inactive) |
| COCCn1c(SCC(=O)Nc2nc3ccccc3s2)nnc1-c1ccoc1C | 0.944 | 5.6% (inactive) |
| COc1cccc(NC(=O)NCCCSC2CCCCC2)c1 | 1.68 | -67.6% (inactive) |
| Cc1cc(C)c(S(=O)(=O)NNC(=O)C2CCN(Cc3ccccc3)CC2)c(C)c1 | 0.968 | 3.2% (inactive) |
| Cc1csc(SCc2ccccc2C(=O)O)n1 | 0.948 | 5.2% (inactive) |
| CCOC(=O)CC1(c2ccccc2)CCOC(C)(C)C1 (stereo unspecified) | 0.94 | 6.05% (inactive) |
| Cc1cccc(NC(=S)NC2CC3CCCC(C2)N3CC(C)C)c1 (stereo unspecified) | 2.45 | -145% (active) |
| O=C(Nc1ccc(Cl)cc1)NC1CCCCC1Cc1ccco1 (stereo unspecified) | 2.11 | -111% (active) |
| CC[C@]12c3[nH]c4ccc(Cl)cc4c3CCN1C(=O)[C@@H](CC(=O)NC(C)(C)C)C[C@@H]2C(=O)N1CCN(C(=O)c2ccco2)CC1 | 1.14 | -13.7% (inactive) |
| CCOC(=O)c1c(NC(=O)CSc2nnc(CNc3ccc(F)cc3)o2)sc(C(C)=O)c1C | 0.797 | 20.2% (inactive) |
| Cc1ccc(SCc2nc3ccccc3n2CC(=O)Nc2ccccc2)cc1 | 1.56 | -56% (inactive) |

— PubChem BioAssay AID434970 (Sanford-Burnham Center for Chemical Genomics, 2010)
